Laboratory results: PubChem BioAssay AID1851 (National Center for Advancing Translational Sciences (NCATS), 2009)
Where “and” joins values, the source holds several entries; their conditions need not be identical. Identical values can stand only once. Among all 16,000 compounds or so, about 2,600 (16%) were called active. Another 20% or so got no clear call; they are omitted. The call rests on the fitted dose curve; in most records, active means well fitted curve in the direction sought with a large enough effect; inconclusive means small, poorly fitted or top-dose-only effect, or effect the other way; inactive means no such curve, though single readings can be large or run the other way. Only a sample is shown. More than one record can exist for a structure, and the calls need not agree.

target: Cytochrome P450 2D6 (Homo sapiens) (UniProt P10635); test: Cytochrome panel assay with activity outcomes; conditions: recombinant CYP, pro-luciferin dealkylation, luminescence, p450-cyp2d6; series mostly up to 57.1 µM
Sequence (P10635 whole entry, looked up): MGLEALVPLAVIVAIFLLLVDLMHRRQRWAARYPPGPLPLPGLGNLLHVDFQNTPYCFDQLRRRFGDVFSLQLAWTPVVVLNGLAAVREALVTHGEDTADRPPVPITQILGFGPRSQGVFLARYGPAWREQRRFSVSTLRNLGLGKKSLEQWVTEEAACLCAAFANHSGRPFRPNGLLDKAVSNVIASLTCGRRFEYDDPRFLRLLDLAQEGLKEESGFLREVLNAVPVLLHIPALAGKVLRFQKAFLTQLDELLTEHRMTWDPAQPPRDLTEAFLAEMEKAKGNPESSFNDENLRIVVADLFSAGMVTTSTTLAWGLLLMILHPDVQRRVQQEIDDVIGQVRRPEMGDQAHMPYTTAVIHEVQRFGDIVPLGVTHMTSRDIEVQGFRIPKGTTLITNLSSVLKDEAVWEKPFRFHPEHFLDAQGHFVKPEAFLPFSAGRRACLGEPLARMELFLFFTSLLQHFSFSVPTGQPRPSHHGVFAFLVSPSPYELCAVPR
On the % scale 0 is the no-effect control and ±100 the full control effect.

AC50, inactive and 25.1 µM (active):
CN1C(C(=O)Nc2ccccn2)=C(O)c2ccccc2S1(=O)=O

AC50, active:
CSc1cc2c(cc1C(F)(F)F)N(C(=O)Nc1cccnc1)CC2 31.6 µM
C=CCOc1ccc(CNC(C)(C)CO)cc1OCC 1.41 µM
CC(C)CN(C)c1nc(N)c(C(=O)N=C(N)N)nc1Cl 39.8 µM
O=C(c1cc(C(F)(F)F)cc(C(F)(F)F)c1)N1CCC[C@@]2(CCN(Cc3ccccc3)C2)C1 10 µM
O=C(OCC(=O)c1cccs1)c1cccc(C(=O)OCC(=O)c2cccs2)n1 4.47 µM
Fc1ccc(COc2ccc(Br)cc2CNCc2ccncc2)cc1 0.126 µM
CC(C)(Oc1ccc(Cl)cc1)C(=O)Nc1ccncc1 0.0316 µM
c1cncc(-c2nc(N3CCNCC3)c3ccccc3n2)c1 7.94 µM
COc1cccc(-c2nc(NCCc3c[nH]c4ccc(OC)cc34)c3ccccc3n2)c1 20 µM
Cc1ccc(C)c(NC(=O)NCc2ccc(Cl)cc2)c1 3.98 µM
C[C@@H](C(=O)NCCF)[C@H]1C[C@]1(C)[C@H](NC(=O)OCc1ccccc1)c1ccccc1 6.31 µM
Clc1ccccc1-c1ccc2ncnc(NCCN3CCOCC3)c2c1 10 µM
COc1ccc(-c2cnnn2-c2ccc(NC(=O)c3ccco3)cc2)cc1OC 10 µM
CC(=O)Nc1ccc(S(=O)(=O)N2CCN(c3nc(NC4CCCC4)c4ccccc4n3)CC2)cc1 12.6 µM
CCCCn1cnc2c(c(CC#N)nn2-c2ccccc2)c1=N 0.398 µM
CC1CCN(CC(=O)Nc2cccc([N+](=O)[O-])c2)CC1 5.62 µM
COc1ccccc1CNc1ncnc2ccc(-c3ccc4c(c3)OCO4)cc12 0.794 µM
COc1ccc(CNc2ncncc2-c2ccc(N(C)C)cc2)c(OC)c1 10 µM
CCc1ccc(N2C(=O)/C(=C/c3cccs3)N(CC(=O)OC)C2=S)cc1 0.794 µM

AC50, 2 µM (active) and inactive:
CC(C)N(CCC(=O)c1ccc2ccccc2c1)Cc1ccccc1

AC50, inactive:
Cc1nc2c(C#N)c(C)[nH]n2c(=O)c1Cc1ccccc1
Cc1nc(SCC(=O)c2cc3ccccc3oc2=O)c(C#N)c(C)c1C(=O)Nc1ccccc1
Cc1ccc(S(=O)(=O)N(C)CC(=O)O/N=C(\N)c2ccccn2)cc1
CSc1nc(N)c2ncn([C@@H]3O[C@@H](COP(=O)(O)OP(=O)(O)O)[C@@H](O)[C@H]3O)c2n1
CS(=O)(=O)N1CCC2(CCN(C(=O)Nc3cccc(F)c3)CC2)CC1
COc1cccc(/C=N/NC(=O)c2nc(-c3ccccc3)cc(-c3ccccc3)n2)c1
O=[N+]([O-])c1cc(/C=N/O)ccc1SCc1ccccc1
COCCSc1nnc(NC(=O)C(C)(C)C)s1
Cc1ccc(S(=O)(=O)CCCS(=O)(=O)c2ccc(C)cc2)cc1
Cc1cccc(Nc2ccccc2C(=O)OCC(=O)N(C)C2CCS(=O)(=O)C2)c1C (stereo not drawn)
Cc1nnc(-c2cnn(-c3ccccc3)c2N)n1Cc1ccc(F)cc1
O=C(CCc1ccccc1)Nc1ncn[nH]1
CC(C)C[C@H](NC(=O)[C@@H](O)[C@@H](N)Cc1ccccc1)C(=O)O
COc1ccc(C(F)(F)F)cc1N/C=C\c1nnnn1-c1ccccc1
COCC(=O)N/N=C/c1ccc(Sc2nc3ccccc3s2)o1
CCCCC1(C)OC(=O)C(=Cc2ccc(N(CC)CC)cc2)C(=O)O1 (stereo not drawn)
CC(C)OC(=O)/C(=C\c1ccc2c(c1)c1ccccc1n2C)NC(=O)c1ccccc1
C=CCNC(=O)CC(=O)N/N=C/c1cccc(Br)c1
CCc1cc2c(=O)[nH]cnc2s1
COc1ccccc1CNS(=O)(=O)c1ccc2[nH]cc(C(=O)O)c(=O)c2c1
CS(=O)(=O)N1CCC2(CC1)CN(C(=O)Nc1ccccc1)C2
N#C/C(=C\c1ccc(O)c(O)c1)C(=O)NCc1ccccc1
O=S(=O)(c1cccc2nsnc12)N1CCCC1
CC(=O)Nc1ccc(NC2=Nc3ccccc3N3C2=Nc2c(c(C)nn2-c2ccccc2)C3c2ccccc2)cc1 (stereo not drawn)
COc1cccc(Cn2c(=O)c(-c3ccccc3)nc3cnc(N(C)C)nc32)c1
O=C(O)C1CCN(c2ncccn2)CC1
CCCCCCC1CC(C)(/C(C)=N/NC(N)=O)OC1=O (stereo not drawn)
O=C(O)CCC(=O)N1CCc2cc(S(=O)(=O)NCc3cccs3)ccc21
CC1Cc2ccccc2N1C(=O)CCN1C(=O)C2C3C=CC(C3)C2C1=O (stereo not drawn)
COCC(=O)Nc1c(I)c(C(=O)NC[C@@H](O)CO)c(I)c(C(=O)N(C)C[C@@H](O)CO)c1I
Cc1cc(NC(=O)c2c([N+](=O)[O-])cnn2C)no1
COc1cccc(/C=N/NC(=O)CO/N=C(\C)c2cccs2)c1OC
CC(=O)NC(CCS(C)(=O)=O)C(=O)Nc1c(F)cccc1F (stereo not drawn)
CC(C)CCNC(=S)NC1CCCC1
CCNc1ncc2nc(-c3cn(C)c4ccccc34)c(=O)n(Cc3ccc(F)cc3)c2n1
Nc1nc(-c2cccs2)cs1
COc1ccccc1-c1c(C(F)(F)F)oc2cc(OC(=O)c3cccc([N+](=O)[O-])c3C)ccc2c1=O
CCN(CC(=O)Nc1ccc2c(c1)OCCO2)C(=O)c1cccc(S(=O)(=O)N2CCOCC2)c1
O=C(O)c1ccccc1Nc1ccccc1
CCOC(=O)Oc1c(OC)cc(C(=O)O[C@H]2C[C@H]3CN4CCc5c([nH]c6cc(OC)ccc56)[C@@H]4C[C@H]3[C@@H](C(=O)OC)[C@@H]2OC)cc1OC
CC(C)(C)NC[C@H](O)COc1cccc2c1CCCC2=O
CCN(CC)C(=S)SSC(=S)N(CC)CC
O=C(CCCN1C(=O)C2C3C=CC(C3)C2C1=O)N1CCN(c2ccccc2)CC1 (stereo not drawn)
COCCn1c(=O)c(-c2cn(C)c3ccccc23)nc2cnc(Oc3ccccc3)nc21
Cn1c(=O)c(-c2ccccc2)nc2cncnc21
COc1c(O[C@H]2O[C@@H](CO)[C@@H](O)[C@@H](O)[C@@H]2O)cc2c(c1OC)-c1ccc(SC)c(=O)cc1[C@H](NC(C)=O)CC2
CCCCn1c(SCC(=O)Nc2nccs2)nc2ccccc2c1=O
COCCn1c(=O)c(-c2cc(F)cc(F)c2)nc2cncnc21
COCCn1c(=O)cnc2cnc(Oc3cccc(Cl)c3)nc21
Clc1ccc(/C=N/c2c(-c3ccc(Cl)cc3)nc3n2CCS3)cc1
Cc1cc(C)nc(Nc2n[nH]c(COc3cccc4ccccc34)n2)n1
COC(=O)CSc1nnc(-c2ccccc2OC)n1-c1ccc(C)cc1
Cc1cc(C)c(S(=O)(=O)n2ccc(-c3ccc(OCCN(C)c4ccccn4)cc3)n2)c(C)c1
Cc1ncc([N+](=O)[O-])n1CCO
CS(=O)(=O)Nc1cccc(-c2ccc3ncnc(NC4CCNCC4)c3c2)c1
COc1ccc(NC(=O)N2CCCC2C(=O)Nc2ccccc2)cc1 (stereo not drawn)
CCCNC1CCS(=O)(=O)C1 (stereo not drawn)
c1ccc(CCNc2nnnn2-c2ccccc2)cc1
CCCCNC(=O)CCC(=O)Nc1ccc2nc(N3CCOCC3)cc(C)c2c1
CCCCC(C=O)NC(=O)C(CC(C)C)NC(=O)OCc1ccccc1 (stereo not drawn)
CN1C(C(=O)Nc2ccccn2)=C(O)c2sccc2S1(=O)=O
Cc1cc(NC(=O)C2=C(O)c3ccccc3S(=O)(=O)N2C)no1
Cc1nn(Cc2ccc(Cl)cc2)c(C)c1NC(=O)Cn1nc([N+](=O)[O-])c(Cl)c1C
O=C(NCC1CCCO1)/C(=C\c1ccco1)NC(=O)c1ccccc1 (stereo not drawn)
NC(=O)C1CCN(C(=O)CN2C(=O)c3ccccc3S2(=O)=O)CC1
COCc1nnc(NC(=O)CSc2ccc(C)cc2)s1
CC(=O)N[C@@H](C(=O)O)C(C)(C)SN=O
O=C(NC1(C(F)(F)F)NC(=O)N(Cc2cccnc2)C1=O)c1ccccc1 (stereo not drawn)
O=[N+]([O-])c1ccc(CSc2ncnc3c2ncn3[C@@H]2O[C@@H](CO)[C@@H](O)[C@H]2O)cc1
Cc1ccccc1Oc1ncnc2sccc12
O=C(CCCCCN1C(=O)c2ccccc2C1=O)NCc1ccccn1
COc1ccc(NC2=NC(=S)N(c3ccc(C)cc3)C23CCCCC3)cc1
COCC(=O)N1CCC[C@@]2(CCN(C(=O)Nc3cccc(F)c3)C2)C1
Cc1ccc(C2C(=O)N(C3CCCC3)CC(=O)N2CC2COc3ccccc3O2)cc1 (stereo not drawn)
CNC[C@H](O)[C@H](O)[C@H](O)[C@H](O)CO
Cc1ccc(CNC(=O)CCc2c(C)nc3ncnn3c2C)cc1
CC(C)(C)C(=O)NC(=C(Cl)Cl)P(=O)(O)O
CCOc1ncccc1C(=O)OCC(=O)Nc1cc(C)ccc1C
CC[C@H](C)N(C)C(=O)c1cc2ccccc2c(-c2ccccc2Cl)n1

activity, negative = inhibition, inactive:
Cn1c(N)nc2c(nc(OCc3ccccc3)n2[C@@H]2O[C@H](CO)[C@@H](O)[C@@H]2O)c1=O 9.24% [at 11.4 µM]
O=C1C(=O)c2ccccc2C(O)=C1C(CCc1ccccc1)C1=C(O)c2ccccc2C(=O)C1=O -9.56% [at 11.4 µM]
CCOC(=O)CCCN 5.1% [at 11.4 µM]
NC[C@H]1O[C@H](n2cnc3c(N)ncnc32)C[C@@H]1O 8.01% [at 11.4 µM]
COc1cccc([C@@H]2Oc3ccc(OC)cc3/C(=N/OC[C@@H](C)[C@H](OCc3ccccc3)C(C)C)[C@@H]2O)c1 0.0498% [at 11.4 µM]
CCOC(=O)c1c2c(n3ccccc13)C(=O)c1ccccc1C2=O 5.34% [at 11.4 µM]
CC(C)/C(=N/[N+](C)(C)C)c1ccccc1 6.75% [at 11.4 µM]
O=C1c2ccccc2N[C@H](c2cc(Cl)cc(Cl)c2O)N1CCc1ccccn1 15% [at 11.4 µM]
